Experimental data as given in PubChem BioAssay AID1159580 (chemical genetic matrix, 2015).
In all, about 5,500 compounds went through this assay and about 2,000 (36%) were called active. Inconclusive results (about 18%) are left out. This is one part of the list. Unmarked numbers belong to inactive results. Rule as the data show it: active = normalized growth mostly below about 0.91 (no sharp cut-off); inconclusive = no clear call, values can overlap the other calls; inactive = mostly above about 0.92.

Test: chemical genetic growth profiling, strain panel (AID 1159580);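 also: tested at 20 µM; growth read once vehicle control cultures reached saturation at 30 °C; 1 = growth at the plate median or of vehicle wells; lower values mean less growth of the strain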
Details: S. cerevisiae deletion strains, growth OD
[1] = locus YDL101C, strain DUN1, active compounds read low
[2] = locus YHR030C, strain SLT2, active compounds read low
[3] = locus YMR263W, strain SAP30, active compounds read low
[4] = locus YNL153C, strain GIM3, active compounds read low
[5] = locus YPL055C, strain LGE1, active compounds read low

Compound: N#Cc1c(N)sc2c1CCc1ccccc1-2
- normalized growth (locus YAR019C, strain CDC15, active compounds read low): 0.896
- normalized growth (locus YBL105C, strain PKC1, active compounds read low): 0.897 (active)
- normalized growth (locus YBR135W, strain CKS1, active compounds read low): 0.898
- normalized growth (locus YBR136W, strain MEC1, active compounds read low): 0.896
- normalized growth (locus YBR160W, strain CDC28, active compounds read low): 0.905
- normalized growth (locus YDL017W, strain CDC7, active compounds read low): 0.899 (active)
- normalized growth (locus YDL028C, strain MPS1, active compounds read low): 0.898
- normalized growth [1]: 0.929
- normalized growth (locus YDL108W, strain KIN28, active compounds read low): 0.898
- normalized growth (locus YDL132W, strain cdc53, active compounds read low): 0.884 (active)
- normalized growth (locus YDL214C, strain PRR2, active compounds read low): 0.671 (active)
- normalized growth (locus YDR052C, strain DBF4, active compounds read low): 0.905 (active)
- normalized growth (locus YDR054C, strain cdc34, active compounds read low): 0.89
- normalized growth (locus YDR226W, strain ADK1, active compounds read low): 0.887 (active)
- normalized growth (locus YDR477W, strain SNF1, active compounds read low): 0.546 (active)
- normalized growth (locus YER123W, strain YCK3, active compounds read low): 0.596 (active)
- normalized growth (locus YER133W, strain GLC7, active compounds read low): 0.499 (active)
- normalized growth (locus YFL009W, strain cdc4, active compounds read low): 0.903
- normalized growth (locus YFL029C, strain CAK1, active compounds read low): 0.891
- normalized growth (locus YFR003C, strain YPI1, active compounds read low): 0.894 (active)
- normalized growth (locus YFR019W, strain FAB1, active compounds read low): 0.833
- normalized growth (locus YFR028C, strain CDC14, active compounds read low): 0.884 (active)
- normalized growth (locus YGR040W, strain KSS1, active compounds read low): 0.452 (active)
- normalized growth (locus YGR052W, strain FMP48, active compounds read low): 0.508 (active)
- normalized growth (locus YGR092W, strain DBF2, active compounds read low): 0.545
- normalized growth [2]: 0.479 (active)
- normalized growth (locus YHR079C, strain IRE1, active compounds read low): 0.593
- normalized growth (locus YHR082C, strain KSP1, active compounds read low): 0.568 (active)
- normalized growth (locus YHR205W, strain SCH9, active compounds read low): 0.558 (active)
- normalized growth (locus YIL147C, strain SLN1, active compounds read low): 0.894
- normalized growth (locus YJL095W, strain BCK1, active compounds read low): 0.508
- normalized growth (locus YJL128C, strain PBS2, active compounds read low): 0.918
- normalized growth (locus YJL157C, strain FAR1, active compounds read low): 0.605 (active)
- normalized growth (locus YJR016C, strain ILV3, active compounds read low): 0.892 (active)
- normalized growth (locus YJR066W, strain TOR1 (second series), active compounds read low): 0.474 (active)
- normalized growth (locus YJR066W, strain TOR1, active compounds read low): 0.458 (active)
- normalized growth (locus YKL048C, strain ELM1, active compounds read low): 0.798 (active)
- normalized growth (locus YKL067W, strain YNK1, active compounds read low): 0.664 (active)
- normalized growth (locus YKL101W, strain HSL1, active compounds read low): 0.66 (active)
- normalized growth (locus YKL193C, strain SDS22, active compounds read low): 0.888 (active)
- normalized growth (locus YKL203C, strain TOR2, active compounds read low): 0.489 (active)
- normalized growth (locus YLR113W, strain HOG1, active compounds read low): 0.806 (active)
- normalized growth (locus YLR133W, strain CKI1, active compounds read low): 0.593 (active)
- normalized growth (locus YLR403W, strain SFP1, active compounds read low): 0.401 (active)
- normalized growth (locus YML070W, strain DAK1, active compounds read low): 0.642 (active)
- normalized growth (locus YMR001C, strain CDC5, active compounds read low): 0.886 (active)
- normalized growth (locus YMR205C, strain PFK2 (second series), active compounds read low): 0.69 (active)
- normalized growth (locus YMR277W, strain FCP1, active compounds read low): 0.88 (active)
- normalized growth (locus YNL006W, strain LST8, active compounds read low): 0.903 (active)
- normalized growth (locus YNL020C, strain ARK1, active compounds read low): 0.611 (active)
- normalized growth (locus YNL161W, strain CBK1, active compounds read low): 0.898 (active)
- normalized growth (locus YNL183C, strain NPR1, active compounds read low): 0.492 (active)
- normalized growth (locus YNL207W, strain RIO2, active compounds read low): 0.867 (active)
- normalized growth (locus YNL222W, strain SSU72, active compounds read low): 0.897
- normalized growth (locus YNL307C, strain MCK1 (second series), active compounds read low): 0.508 (active)
- normalized growth (locus YOL078W, strain AVO1, active compounds read low): 0.898
- normalized growth (locus YOL136C, strain PFK27, active compounds read low): 0.636 (active)
- normalized growth (locus YOR061W, strain CKA2, active compounds read low): 0.616 (active)
- normalized growth (locus YOR119C, strain RIO1, active compounds read low): 0.506 (active)
- normalized growth (locus YOR231W, strain MKK1, active compounds read low): 0.653
- normalized growth (locus YOR329C, strain SCD5, active compounds read low): 0.91
- normalized growth (locus YPL031C, strain PHO85, active compounds read low): 0.464 (active)
- normalized growth (locus YPL153C, strain RAD53, active compounds read low): 0.494 (active)
- normalized growth (locus YPL204W, strain HRR25, active compounds read low): 0.491 (active)
- normalized growth (locus YPL209C, strain IPL1, active compounds read low): 0.888 (active)
- normalized growth (locus YPL256C, strain CLN2, active compounds read low): 0.97
- normalized growth (locus YPR025C, strain CCL1, active compounds read low): 0.911
- normalized growth (locus YPR106W, strain ISR1, active compounds read low): 0.918
- normalized growth (locus YPR111W, strain DBF20, active compounds read low): 0.912
- normalized growth (strain NNK1, active compounds read low): 0.915
- normalized growth (strain TSCII, active compounds read low): 0.899

Compound: COc1ccc(-c2ccc(N)[n+](CCCC(=O)O)n2)cc1
- normalized growth (locus YAL040C, strain CLN3, active compounds read low): 1.05
- normalized growth (locus YCL061C, strain MRC1 (second series), active compounds read low): 1
- normalized growth (locus YDR363W, strain ESC2, active compounds read low): 1.01
- normalized growth (locus YER002W, strain NOP16, active compounds read low): 0.993
- normalized growth [3]: 1.01
- normalized growth (locus YMR307W, strain GAS1, active compounds read low): 1.01
- normalized growth [4]: 1.03
- normalized growth (locus YNL175C, strain NOP13, active compounds read low): 1
- normalized growth (locus YNL197C, strain WHI3, active compounds read low): 1.01
- normalized growth (locus YNL224C, strain SQS1, active compounds read low): 1.01
- normalized growth (locus YOR083W, strain WHI5 (second series), active compounds read low): 1.02
- normalized growth [5]: 1.01

Compound: COc1ccc(/C(C)=N\NC2=NCCCN2)cc1
- normalized growth (locus YAL013W, strain DEP1, active compounds read low): 1
- normalized growth (locus YBR229C, strain ROT2, active compounds read low): 1.01
- normalized growth (locus YCL061C, strain MRC1, active compounds read low): 1
- normalized growth [1]: 1.03
- normalized growth (locus YDR150W, strain NUM1, active compounds read low): 0.999
- normalized growth (locus YEL061C, strain CIN8, active compounds read low): 0.991
- normalized growth (locus YGR078C, strain PAC10, active compounds read low): 1
- normalized growth [2]: 0.987
- normalized growth (locus YHR087W, strain rtc3, active compounds read low): 0.993
- normalized growth (locus YJL187C, strain SWE1, active compounds read low): 1.01
- normalized growth (locus YJR043C, strain POL32, active compounds read low): 0.998
- normalized growth (locus YJR075W, strain HOC1, active compounds read low): 0.986
- normalized growth (locus YKL190W, strain CNB1, active compounds read low): 0.973
- normalized growth (locus YLR039C, strain RIC1, active compounds read low): 0.957
- normalized growth (locus YLR058C, strain SHM2 (second series), active compounds read low): 0.991
- normalized growth (locus YLR085C, strain ARP6, active compounds read low): 0.982
- normalized growth (locus YLR262C, strain YPT6, active compounds read low): 0.978
- normalized growth (locus YML094W, strain GIM5, active compounds read low): 1.08
- normalized growth (locus YMR219W, strain ESC1, active compounds read low): 0.997
- normalized growth [3]: 1
- normalized growth [4]: 1.01
- normalized growth (locus YNL298W, strain CLA4 (second series), active compounds read low): 0.966
- normalized growth (locus YNL322C, strain KRE1, active compounds read low): 1
- normalized growth (locus YNR030W, strain Alg12, active compounds read low): 0.993
- normalized growth [5]: 1.01
- normalized growth (locus YPL241C, strain CIN2, active compounds read low): 1.03
- normalized growth (locus YPR135W, strain CTF4, active compounds read low): 1.04
